Data on nine compounds can be found in PubChem BioAssay (NCI).

About 83,000 compounds went through this panel and 20% of them were active in at least one assay; those are over-represented in the sample as a whole.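 Percent growth is the endpoint: 0 to 100 indicates growth inhibition (40 means 60% inhibition), 0 means no net growth, and negative values indicate cell death.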 Unmarked numbers belong to inactive results. Calls of active or inactive are those of the source. Rule for the calls: active = growth percent below 10; inactive = the rest.

Some test systems named below: SR leukemia; RPMI-8226 leukemia; OVCAR-8 ovarian; OVCAR-5 ovarian; OVCAR-4 ovarian; SK-OV-3 ovarian; IGROV1 ovarian; OVCAR-3 ovarian; HS 578T breast; T-47D breast; BT-549 breast; MDA-MB-435 melanoma; SW-620 colon; MCF7 breast; HCT-116 colon; HCC-2998 colon; KM12 colon; NCI/ADR-RES ovarian.
What all share (assay): NCI-60 one-dose screen, 48 h (100 = growth as untreated, 0 = no growth, -100 = all killed)
What all share (details): 10 µM unless noted

In the case of `O=S(=O)(Nc1ccc(Br)cc1)c1ccc(-c2cnc(C3CC3)o2)cc1`, the growth in the test with SR leukemia is 12.7%; in the test on RPMI-8226 leukemia, 13.9%; with OVCAR-8 ovarian, 41.5%; in the test on OVCAR-5 ovarian, 51%; in the test on OVCAR-4 ovarian it was 67.8%; in the test with SK-OV-3 ovarian, 35.5%. The growth is 36.1% in the test with IGROV1 ovarian; -7.12% (active) with OVCAR-3 ovarian; -8.02% (active) with HS 578T breast; 18.6% in the test on T-47D breast; 47.1% with BT-549 breast; -9% (active) in the test on MDA-MB-435 melanoma. The growth in the test with SW-620 colon was 11.1%; in the test with MCF7 breast, 16.1%; with HCT-116 colon, 18.7%; in the test with HCC-2998 colon it was 56.2%; in the test on KM12 colon it was 24.6%.
On to `COc1cc(OCc2cccc(-c3ccccc3)c2C)cc(OC)c1CN1CCCCC1C(=O)NCCOCCOCCN` (stereo unspecified), for which the growth with SR leukemia is -26% (active); with RPMI-8226 leukemia it was 13.4%; in the test with OVCAR-8 ovarian it was 82.8%; in the test on OVCAR-5 ovarian, 101%; in the test with OVCAR-4 ovarian it was 53.3%; in the test on SK-OV-3 ovarian it was 104%. For the same compound, the growth in the test on IGROV1 ovarian was 70%; in the test with OVCAR-3 ovarian it was 85%; with HS 578T breast, 84.5%; in the test on T-47D breast, 71.2%; in the test on BT-549 breast it was 84.7%; in the test on MDA-MB-435 melanoma, -72.8% (active). The growth in the test with SW-620 colon is 61.2%; with MCF7 breast it was 51.3%; in the test with HCT-116 colon, 22.8%; in the test on HCC-2998 colon it was 88%; with KM12 colon, 78.9%.
For `COc1ccc(Cn2cc(C(=O)N=Nc3c(O)[nH]c4ccc(Br)cc34)nn2)cc1`, the growth with SR leukemia is 77.5%; with RPMI-8226 leukemia it was 100%; with OVCAR-8 ovarian, 99.2%; in the test with OVCAR-5 ovarian, 106%; with OVCAR-4 ovarian, 105%; in the test with SK-OV-3 ovarian, 108%. For the same compound, the growth is 105% with IGROV1 ovarian; 112% in the test with OVCAR-3 ovarian; 114% in the test on HS 578T breast; 106% in the test with T-47D breast; 111% in the test with BT-549 breast; 101% in the test on MDA-MB-435 melanoma. Moreover, the growth with SW-620 colon was 107%; in the test with MCF7 breast, 86.3%; in the test with HCT-116 colon, 77%; in the test on HCC-2998 colon, 98.5%; in the test with KM12 colon, 104%.
Turning to `CCCCCCCCNc1ncnc2c1ncn2Cc1nnc2c3ccccc3c(Cl)nn12`, the growth is 16.7% in the test on SR leukemia; 35.4% in the test on RPMI-8226 leukemia; 30% in the test on OVCAR-8 ovarian; 102% in the test with OVCAR-5 ovarian; 42.9% with OVCAR-4 ovarian; 4.2% (active) in the test on SK-OV-3 ovarian. Moreover, the growth was 31.4% in the test with IGROV1 ovarian; 58% with OVCAR-3 ovarian; 54.3% in the test on HS 578T breast; 26.5% in the test on T-47D breast; 28% in the test with BT-549 breast; 46% in the test with MDA-MB-435 melanoma. Also, the growth with SW-620 colon is 56.8%; in the test with MCF7 breast, 41.4%; in the test with HCT-116 colon it was 31.2%; with HCC-2998 colon it was 76.3%; in the test on KM12 colon, 65.3%.
In the case of `COC(=O)CCc1c(/C=C2\N=C(c3ccc[nH]3)C=C2OC)[nH]c(C)c1C(=O)OCc1ccccc1`, the growth was -17.8% (active) with SR leukemia; -32.5% (active) with RPMI-8226 leukemia; 7.03% (active) in the test on OVCAR-8 ovarian; 34.1% with OVCAR-5 ovarian; 31.3% in the test with OVCAR-4 ovarian; 21.5% in the test on SK-OV-3 ovarian. Further, the growth is 21.7% with IGROV1 ovarian; -31.1% (active) in the test on OVCAR-3 ovarian; -14.7% (active) with HS 578T breast; -2.41% (active) in the test with T-47D breast; 1.79% (active) with BT-549 breast; 2.53% (active) in the test with MDA-MB-435 melanoma. Further, the growth with SW-620 colon was 3.31% (active); in the test with MCF7 breast, 7.6% (active); in the test on HCT-116 colon it was -9.83% (active); in the test on HCC-2998 colon, 22.8%; in the test with KM12 colon, 10.6%.
Regarding `Nc1nc(Nc2ccc([N+](=O)[O-])cc2O)nc(C(Cl)(Cl)Cl)n1`, the growth with SR leukemia is 7.45% (active); in the test with RPMI-8226 leukemia it was 51.1%; in the test with OVCAR-8 ovarian it was 81.6%; with OVCAR-5 ovarian it was 105%; with OVCAR-4 ovarian, 55.2%; in the test with SK-OV-3 ovarian, 95.4%. In addition, the growth is 88% in the test on IGROV1 ovarian; 55% in the test with OVCAR-3 ovarian; 84.3% in the test on HS 578T breast; 48% in the test on NCI/ADR-RES ovarian; 66.8% with BT-549 breast; -36.6% (active) with MDA-MB-435 melanoma. The growth is 54.2% in the test on SW-620 colon, 70.6% with HCT-116 colon, 108% in the test with HCC-2998 colon and 49.8% in the test on KM12 colon.
As for `COc1ccccc1-c1nc2ccc3[nH]ncc3c2c2c1CCCC2`, the growth was 29.1% with SR leukemia; 68.6% in the test on RPMI-8226 leukemia; 81.2% in the test with OVCAR-8 ovarian; 103% with OVCAR-5 ovarian; 85.6% with OVCAR-4 ovarian; 80.5% with SK-OV-3 ovarian. Also, the growth with IGROV1 ovarian was 58.9%; with OVCAR-3 ovarian it was 114%; in the test with HS 578T breast it was 44.8%; in the test on T-47D breast, 74.2%; with BT-549 breast, 77.1%; in the test with MDA-MB-435 melanoma it was 64.4%. The growth with SW-620 colon was 82.6%; in the test on HCT-116 colon, 64.9%; in the test on HCC-2998 colon, 113%; in the test on KM12 colon it was 31%.
For the compound `COc1cc2c(c(OC)c1OC)C(=O)CC(c1cccc(C(=O)Nc3ccc(Br)cc3)c1)O2` (stereo unspecified), the growth with SR leukemia was 22.2%; in the test on RPMI-8226 leukemia it was 14.6%; in the test on OVCAR-8 ovarian it was 47.1%; with OVCAR-5 ovarian, 89.4%; in the test on OVCAR-4 ovarian it was 45.6%; in the test with SK-OV-3 ovarian, 76.2%. The growth in the test on IGROV1 ovarian was 67.4%; with OVCAR-3 ovarian, 65%; in the test with HS 578T breast, 91.4%; in the test with T-47D breast, 20.3%; in the test on BT-549 breast, 34%; in the test on MDA-MB-435 melanoma, 30.3%. Further, the growth is 85.8% with SW-620 colon; 42.9% in the test with MCF7 breast; 46.6% in the test with HCT-116 colon; 92.1% in the test with HCC-2998 colon; 62.9% in the test with KM12 colon.
Take `O=C(COc1ccc(/C=C2\Oc3ccccc3C2=O)cc1)Nc1nccs1`: the growth in the test with SR leukemia is 0% (active); with RPMI-8226 leukemia, 40.4%; with OVCAR-8 ovarian, 41.8%; in the test on OVCAR-5 ovarian, 91.8%; with OVCAR-4 ovarian, 90.3%; with SK-OV-3 ovarian, 125%. For the same compound, the growth in the test on IGROV1 ovarian was -13.3% (active); with OVCAR-3 ovarian it was 97.2%; in the test on HS 578T breast, 107%; in the test on T-47D breast, 115%; in the test with BT-549 breast, 115%; with MDA-MB-435 melanoma, 69.4%. In addition, the growth in the test with SW-620 colon is 110%; in the test with MCF7 breast, 75.6%; in the test with HCT-116 colon, 94.5%; with HCC-2998 colon, 97.7%; with KM12 colon, 69.7%.
